Holding throughout (type): functional
Test [1] concerns the target Solute carrier family 2, facilitated glucose transporter member 1 (Homo sapiens) (UniProt P11166). As to the kind of experiment: ST_JUDE_LEISH: Cytotoxicity at 2uM final concentration against transgenic Leishmania Mexicana promastigotes LmGLUT1 that are glucose transport deficient and complemented with the human glucose transporter GLUT1. Activity is measured by DNA content using SYBR green in vitro.

Test [2] deals with Hexose transporter 1 (Plasmodium falciparum) (UniProt O97467). The test is described as follows: ST_JUDE_LEISH: Cytotoxicity at 2uM final concentration against transgenic Leishmania Mexicana promastigotes LmPfHT that are glucose transport deficient and complemented with the Plasmodium falciparum hexose transporter. Activity is measured by DNA content using SYBR green in vitro.

Test [3] addresses Glucose transporter (Leishmania mexicana) (UniProt O61059). The test is described as follows: ST_JUDE_LEISH: Cytotoxicity at 2uM final concentration against transgenic Leishmania Mexicana promastigotes LmGT2 that are glucose transport deficient and complemented with the L. Mexicana glucose transporter 2. Activity is measured by DNA content using SYBR green in vitro.

For 51 molecules, inhibition results are on record in ChEMBL document CHEMBL3433997, “St. Jude Leishmania screening dataset” (2016).

“And” between values parts separate entries of the source, which are not always exact repeats. Equal values may be shown once.

Solute carrier family 2, facilitated glucose transporter member 1 (Homo sapiens), sequence (P11166 whole entry): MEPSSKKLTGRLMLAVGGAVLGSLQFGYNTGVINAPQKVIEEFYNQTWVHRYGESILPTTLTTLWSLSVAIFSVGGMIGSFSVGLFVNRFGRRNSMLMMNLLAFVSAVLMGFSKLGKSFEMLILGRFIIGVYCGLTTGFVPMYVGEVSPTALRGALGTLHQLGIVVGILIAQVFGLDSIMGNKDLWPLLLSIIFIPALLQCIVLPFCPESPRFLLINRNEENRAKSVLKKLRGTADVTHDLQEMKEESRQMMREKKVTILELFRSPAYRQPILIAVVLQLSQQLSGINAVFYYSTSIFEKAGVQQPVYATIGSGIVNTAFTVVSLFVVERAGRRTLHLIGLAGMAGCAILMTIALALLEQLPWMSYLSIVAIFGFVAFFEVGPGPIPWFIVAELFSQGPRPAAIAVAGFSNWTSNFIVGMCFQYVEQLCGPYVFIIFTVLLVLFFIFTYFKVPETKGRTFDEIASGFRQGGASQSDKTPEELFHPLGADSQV

Broadly, the inhibition is the drop in the measured response relative to a control, in per cent. For `O=C(/C=C/c1ccc(Cl)c(Cl)c1)N1CCC(CN2CCC(c3c[nH]c4cc(C(F)(F)F)ccc34)CC2)CC1`, the inhibition in test [1] was 2.28%; in test [2], 3.35%; in test [3], -0.87%.
In the same order, the values of `CC(C)CNCc1ccc(-c2ccc(CN(C(=O)Nc3ccccc3)C3CCN(Cc4ccccc4)CC3)cc2)cc1` are 3.1%, 2.41% and 4.94%.
With `O=C(/C=C/c1ccc(Cl)c(Cl)c1)N1CCC(CN2CCC(c3c(Br)[nH]c4ccccc34)CC2)CC1`, the inhibition turned out to be 2.44% in test [1], 0.45% in test [2] and 0.55% in test [3].
For the molecule `O=C(/C=C/c1ccccc1O)NC1CCC(CN2CCC(c3c[nH]c4ccccc34)CC2)CC1` (stereo not drawn), the inhibition is -0.75% and -1.89% in test [1]; 0.85% and 0.08% in test [2]; -1.86% and -3.26% in test [3].
As to `O=C1Nc2cccc3c2C1(CCCCCN1CC=C(c2c[nH]c4ccccc24)CC1)CCC3` (stereo not drawn), the inhibition was found to be 14.1% in test [1], 10.6% in test [2] and 12.8% in test [3].
In the same order, the values of `CC[C@H]1CN2CC[C@@H]1C[C@H]2[C@H](O)c1cc(N2CCC(C(N)=O)CC2)nc2ccc(OC)cc12` are 8.84%, 7.92% and 8.43%.
Take `Cc1ccc(CC(C)NCC(O)c2cccc(Cl)c2)cc1F` (stereo not drawn): the inhibition stood at 9.84% in test [1], 9.76% in test [2] and 9.69% in test [3].
Turning to `COc1ccc(C=CC(=O)NC2CCC(CN3CCC(c4c[nH]c5ccccc45)CC3)CC2)cc1OC` (stereo not drawn), the inhibition is 2.26% and 2.87% in test [1]; 0.82% and 2.73% in test [2]; -1.08% and -3.42% in test [3].
Take `NC(=O)c1ccc2[nH]cc(C3CCN(CC4CCC(NC(=O)/C=C/c5ccc(Cl)c(Cl)c5)CC4)CC3)c2c1` (stereo not drawn): the inhibition in test [1] was -3.07% and 2.76%; in test [2], -1.26% and 2.22%; in test [3], 0.5% and 1.58%.
Turning to `CCCCNC(c1ccc(Cl)cc1)C(O)c1ccc(Cl)cc1` (stereo not drawn), the inhibition in test [1] was determined as 8.3%; in test [2] it was 8.45%; in test [3], 9.91%.
`O=C(/C=C/c1ccc(Cl)c(Cl)c1)N(Cc1ccccc1)C1CCC(CN2CCC(c3c[nH]c4ccccc34)CC2)CC1` (stereo not drawn): the results for the inhibition in test [1], in test [2] and in test [3] were 4.82%, 2.84% and 4.05%, respectively.
Take `CC[C@H]1CN2CC[C@@H]1C[C@H]2[C@H](O)c1cc(N2CCC(N3CCCCC3)CC2)nc2ccc(OC)cc12`: the inhibition in test [1] is 1.26%; in test [2], 4.69%; in test [3], -0.04%.
With `O=C(CCC(=O)c1ccc2c3c(cccc13)CC2)NC1CCC(CN2CCC(c3c[nH]c4ccccc34)CC2)CC1` (stereo not drawn), the inhibition in test [1] was 3.08%; in test [2] it was 3.49%; in test [3], 4.96%.
In the case of `COc1cccc(CN2CCC(CCOC(c3ccccc3)c3ccccc3)CC2)c1O`, the inhibition in test [1] is 2.87%; in test [2], -0.08%; in test [3], -0.42%.
Regarding `O=C(/C=C/c1ccc(Cl)c(Cl)c1)Nc1cccc(CN2CCC(c3c[nH]c4ccccc34)CC2)c1`, the inhibition in test [1] was 8.01%; in test [2], 6.99%; in test [3] it was 5.33%.
Regarding `OC(CNCc1ccccc1OC(F)F)c1cccc(C(F)(F)F)c1` (stereo not drawn), the inhibition was 1.52% in test [1], 1.17% in test [2] and 1.62% in test [3].
For the molecule `Cc1[nH]c2ccccc2c1C1=CCN(CCCCCNC(=O)/C=C/c2ccc(Cl)c(Cl)c2)CC1`, the results for the inhibition in test [1], in test [2] and in test [3] were 5.3%, 5.72% and 5.48%, respectively.
In the same order, the values of `COc1ccc(C2CNCc3c2cc(OC)c(OC)c3Cl)cc1` (stereo not drawn) are 4.33%, 4.69% and -0.73%.
In the case of `CN(C)CCCn1cc(C(=O)OC2CC3CCC(C2)N3C)c2cc(-c3ccccc3)ccc21` (stereo not drawn), the inhibition in test [1] came out at 12.9%; in test [2], 6.68%; in test [3], 9.57%.
As to `CC(=O)C1(c2ccccc2)CCN(CCC2(c3ccc(Cl)c(Cl)c3)CN(C(=O)Nc3cccc(C(F)(F)F)c3)CCO2)CC1` (stereo not drawn), the inhibition in test [1] is 7.51%; in test [2], 4.19%; in test [3] it was 3.14%.
Regarding `CN1C2CCC1c1cc(NC(=O)c3cc(-c4ccc(Cl)cc4)cs3)ccc12` (stereo not drawn), the figures for the inhibition in test [1], in test [2] and in test [3] were 8.89%, 9.62% and 8.52%, respectively.
With `COC(=O)c1ccc(CC(C)NCC(O)c2cccc(C(F)(F)F)c2)c(Cl)c1` (stereo not drawn), the inhibition turned out to be 2.55% in test [1], 2.18% in test [2] and 3.39% in test [3].
For the molecule `O=C(NC1CCC(CN2CCC(c3c[nH]c4ccccc34)CC2)CC1)NC12CC3CC(CC(C3)C1)C2` (stereo not drawn), the inhibition in test [1] was determined as 3.42%; in test [2], 3.16%; in test [3], 1.41%.
On to `CC[C@H]1CN2CC[C@H]1C[C@H]2[C@H](O)c1cc(-c2ccc(SC)cc2)nc2ccc(OC)cc12`, for which the results for the inhibition in test [1], in test [2] and in test [3] were 4.44%, 4.13% and 7.64%, respectively.
Regarding `CC[C@H]1CN2CC[C@H]1C[C@H]2[C@H](O)c1ccnc2ccc(OC)cc12`, the inhibition was -0.16% in test [1], 0.87% in test [2] and 0.32% in test [3].
Consider `Cc1cc(NC(=O)[C@H](CC(C)C)Nc2ccc(C#N)c3ccccc23)ccc1F`, for which the inhibition in test [1] is 0.56%; in test [2] it was 2.4%; in test [3], -0.16%.
As to `COC(=O)c1ccc(CC(C)NCC(O)c2ccc(F)c(Cl)c2)cc1` (stereo not drawn), the inhibition in test [1] came out at 0.56%; in test [2], 0.78%; in test [3] it was 2.31%.
Take `OC(CNC1CCCCCCC1)c1ccc(Cl)c(Cl)c1` (stereo not drawn): the inhibition is 1.96% in test [1], 2.06% in test [2] and 2.43% in test [3].
For the molecule `CC(=O)Nc1ccc(OCCN(CC(F)(F)F)c2ccc(C#N)cc2C(F)(F)F)cc1`, the inhibition in test [1] is 2.13%; in test [2] it was 2.71%; in test [3], 0.98%.
In the case of `Cc1ccc(-n2nc(C)c3c2NC(=O)CSC3c2ccsc2)cc1` (stereo not drawn), the figures for the inhibition in test [1], in test [2] and in test [3] were 9.48%, 13.5% and 11%, respectively.
As to `O=C(NC1CCC(CN2CCC(c3c[nH]c4ccccc34)CC2)CC1)c1cc(-c2ccc(F)cc2F)ccc1O` (stereo not drawn), the inhibition came to 0.76% in test [1], 0.13% in test [2] and 0.42% in test [3].
`NCC(=O)c1cc2c(cc1N)OCCO2`: the inhibition in test [1] amounted to 8.91%; in test [2] it was 9.43%; in test [3], 3.9%.
On to `CC[C@H]1CN2CC[C@@H]1C[C@H]2[C@H](O)c1cc(N2CCCC(C)(C)C2)nc2ccc(OC)cc12`, for which the values for the inhibition in test [1], in test [2] and in test [3] were 0.42%, -0.61% and 0.37%, respectively.
Consider `COc1ccc(N(c2nc(-c3cc(Cl)ccc3Cl)cs2)C2CCNCC2)cc1`, for which the figures for the inhibition in test [1], in test [2] and in test [3] were 0.66%, -0.12% and 1.62%, respectively.
As for `C#CCN1CCC2=C(C1)c1c(O)cc(C(C)C(C)CCc3ccc(F)cc3)cc1OC2(C)C` (stereo not drawn), the figures for the inhibition in test [1], in test [2] and in test [3] were 0.45%, -1.07% and -1.42%, respectively.
Turning to `O=C(/C=C/c1ccc(Cl)c(Cl)c1)NCC1CCC(N2CCC(c3c[nH]c4ccccc34)CC2)CC1` (stereo not drawn), the results for the inhibition in test [1], in test [2] and in test [3] were 5.53%, 11.2% and 0.18%, respectively.
As for `COc1ccc(C(=O)C2CC2CN2CC=C(c3c(C)[nH]c4ccccc34)CC2)cc1` (stereo not drawn), the inhibition in test [1] was -1.12%; in test [2] it was 2.52%; in test [3], 3.3%.
`Cc1[nH]c2ccccc2c1C1=CCN(CCCCC23CCCc4cccc(c42)NC3=O)CC1` (stereo not drawn): the inhibition in test [1] worked out at 2.64%; in test [2] it was 2.98%; in test [3], 2.47%.
Turning to `CCC(C)CN1CCC(N(C)c2cc(NC(=O)c3cccc(C)c3)ccn2)CC1` (stereo not drawn), the inhibition in test [1] is -1.69%; in test [2], 1.14%; in test [3] it was -0.14%.
In the same order, the values of `CN(c1cc(NC(=O)c2ccc(F)cc2)ccn1)C1CCN(Cc2cccc(C#N)c2)CC1` are 3.24%, -2.19% and 5.14%.
On to `O=C(Nc1ccc(Oc2ccccc2)cc1)NC1CCC(CN2CCC(c3c[nH]c4ccccc34)CC2)CC1` (stereo not drawn), for which the inhibition in test [1] is 1.21%; in test [2], 0.51%; in test [3] it was -0.05%.
Consider `CC(=O)Nc1ccc(CN2CCC(N(C)c3cc(NC(=O)c4ccc(F)cc4)ccn3)CC2)cc1`, for which the inhibition in test [1] was determined as 1.04%; in test [2], 2.13%; in test [3] it was 2.53%.
In the case of `COc1cccc(/C=C/C(=O)NC2CCC(CN3CCC(c4c[nH]c5ccccc45)CC3)CC2)c1` (stereo not drawn), the inhibition is 2.16% and -1.74% in test [1]; -0.63% and -2.74% in test [2]; 3.07% and -2.7% in test [3].
With `OC(CNC12CC3CC(CC(C3)C1)C2)c1cccc(C(F)(F)F)c1` (stereo not drawn), the results for the inhibition in test [1], in test [2] and in test [3] were -1.52%, -1.19% and -0.45%, respectively.
In the same order, the values of `CNCCc1c(O)ccc2ccccc12` are 2.95%, 3.27% and 3.59%.
Regarding `CC(=O)Nc1ccc(CN2CCC(N(C)c3cc(NC(=O)c4cccc(F)c4)ccn3)CC2)cc1`, the values for the inhibition in test [1], in test [2] and in test [3] were -0.4%, -0.05% and 0.23%, respectively.
Regarding `CC[C@H]1CN2CC[C@H]1C[C@H]2[C@H](O)c1cc(-c2ccccc2C(F)(F)F)nc2ccc(OC)cc12`, the values for the inhibition in test [1], in test [2] and in test [3] were 0.61%, 1.6% and -1.22%, respectively.
In the same order, the values of `CO/C(=C\C=C\c1cc2cc(Cl)c(Cl)cc2[nH]1)C(=O)N[C@H]1CN2CCC1CC2` are 0.86%, -0.23% and -0.34%.
As for `CC(Cc1ccc(Oc2ccc(Cl)cc2)cc1)NCC(O)c1cccc(Cl)c1` (stereo not drawn), the inhibition in test [1] is -2.67%; in test [2] it was -2.38%; in test [3], -1.74%.
`CC(=O)N(Cc1ccccc1-c1cccc(CNCc2ccc3c(c2)OCO3)c1)C1CCN(Cc2ccccc2)CC1`: the results for the inhibition in test [1], in test [2] and in test [3] were 3.8%, 5.58% and 3.79%, respectively.
In the same order, the values of `C[C@@H]1C[C@@H]([C@H](O)CC2CC(=O)NC(=O)C2)C(=O)[C@@H](C)C1` are 90%, 90.8% and 88.7%.
